Bioassay records as filed in PubChem BioAssay.
CYP2C9 inh: inhibitors of human CYP2C9; actives 20% (n = 96,000); inhibition, % at 5 µM; CYP2C9 Supersomes, luciferin-H conversion, luminescence;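 active means blocking of liver enzyme CYP2C9 beyond about 50% at 5 µM, limit read from the data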
Plk1 PBD FP: inhibitors of human Plk1 polo box domain binding | AID 693 | inhibition, %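 (tested at about 20 µM)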 | actives 0.13% (n = 97,000) | Plk1 PBD phosphopeptide binding, fluorescence polarization | P53350; in the data active means inhibition above about 34%, passing the limit was not always enough
CYP2C19 inhib: blocks human cytochrome P450 2C19. P33261. actives 21% (n = 96,000). CYP2C19 Supersomes, luciferin-H EGE luminescence, 30 min. inhibition, % at 5 µM;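 active means CYP2C19 inhibition above a set limit at 5 µM in the primary screen, cut at about 50% in these data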;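 further: plate controls were negative control wells for no effect and 2.5 mM tranylcypromine positive control for full effect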
Target sequence (P33261 whole entry, looked up): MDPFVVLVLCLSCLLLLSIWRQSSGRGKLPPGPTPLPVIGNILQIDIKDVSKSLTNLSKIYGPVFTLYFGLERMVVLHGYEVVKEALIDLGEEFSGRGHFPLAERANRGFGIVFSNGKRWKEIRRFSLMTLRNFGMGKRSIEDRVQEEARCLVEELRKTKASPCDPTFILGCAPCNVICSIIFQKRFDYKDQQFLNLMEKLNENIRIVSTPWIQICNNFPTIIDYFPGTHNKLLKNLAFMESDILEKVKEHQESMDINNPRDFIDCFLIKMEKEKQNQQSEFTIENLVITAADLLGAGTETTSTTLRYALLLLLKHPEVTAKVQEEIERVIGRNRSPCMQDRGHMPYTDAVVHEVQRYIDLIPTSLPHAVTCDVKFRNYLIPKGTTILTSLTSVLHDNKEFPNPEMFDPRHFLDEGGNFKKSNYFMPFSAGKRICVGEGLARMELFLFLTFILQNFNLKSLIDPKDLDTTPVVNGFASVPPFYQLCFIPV
PLK1 inh: inhibitors of human PLK1 kinase; actives 0.53% (n = 97,000); inhibition, % at 10 µM; P53350; recombinant PLK1 kinase, TR-FRET peptide phosphorylation;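 active means inhibition of 50% or more in the single-concentration screen; inactive means inhibition below 50%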;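 further: 0% = DMSO max control and 100% = H-89 dihydrochloride min control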
CYP2C9 act: increases human cytochrome P450 2C9 activity; P11712; recombinant CYP2C9, luciferin-H conversion, luminescence; stronger effect = higher value; factor 1 = untreated enzyme, 0 = blocked; activation factor at 5 µM; actives 1.4% (n = 96,000); AID 1024;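 active means activation factor of 2 or more for CYP2C9 at a 5 µM dose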;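 further: 0 = sulfaphenazole-blocked wells and 1 = vehicle-only wells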
CYP2C19 act: cytochrome P450 2C19 (human) activation | P33261 | recombinant CYP2C19, luciferin-H EGE luminescence; stronger effect = higher value; 0 = fully inhibited enzyme, 1 = untreated enzyme | activation factor at 5 µM | 96,000 tested, under 10 active | AID 1025;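 active means activation factor of at least 2 at 5 µM in the primary screen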;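 further: 0 = wells with 2.5 mM tranylcypromine and 1 = vehicle-only wells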
Starred values were filed as active, the others as inactive; / = not tested or not shown. Most compounds without a hit are left out; they make up all but 28% or so of the library.

SMILES	CYP2C9 inh	Plk1 PBD FP	CYP2C19 inhib	PLK1 inh	CYP2C9 act	CYP2C19 act
Cc1snc(S(=O)(=O)Cc2c(Cl)cccc2Cl)c1C#N	29	3	67*	-11	0.7	0.3
COC(=O)Nc1ccc2c(c1)OCO2	/	0	/	-4	/	/
COc1ccc(CCNC(=O)Cc2ccc(OCc3ccccc3)c(OC)c2[N+](=O)[O-])cc1OCc1ccccc1	90*	8	74*	-12	0.1	0.3
Cc1cc(=O)[nH]c2n[nH]c(-c3ccccc3)c12	-15	-13	78*	-2	1.1	0.2
COC(=O)Nc1ccc(Oc2ccccc2)cc1	8	33	78*	-2	0.9	0.2
CCOc1ccc2nc(SCC(=O)NCc3ccc4c(c3)OCO4)[nH]c2c1	68*	-3	24	-4	0.3	0.8
CCOC(=O)C1=C(CC)OC(N)=C(C#N)C1c1cccs1 (configuration not stated)	45	-14	53*	0	0.6	0.5
CCc1cccc(C)c1NC(=O)CSc1nc2ccc(N3C(=O)c4ccccc4C3=O)cc2s1	51*	11	35	-4	0.5	0.7
N#CC1=C(N)SC(N)=C(C#N)C1c1ccoc1	35	-51	10	-1	0.7	0.9
O=c1[nH]c2ccccc2n1CCC1CCCCC1	56*	-6	93*	-30	0.4	0.1
COc1ccc(-n2c(SCC(=O)NCCC(C)C)nc3ccsc3c2=O)cc1	14	12	7	-16	0.9	0.9
COc1ccc(CNC(=O)c2cccs2)cc1	44	14	94*	3	0.6	0.1
O=C(CN1C(=O)c2ccccc2S1(=O)=O)Nc1cccnc1	/	-10	/	-12	/	/
CCc1nnc(NC(=O)CSc2nc(C)c3c(c2C#N)CCCC3)s1	-31	4	-16	-19	1.3	1.2
CCc1nc2ccccc2[nH]1	-7	-16	21	-10	1.1	0.8
CCc1nc2ccccc2c(C(=O)OCc2nnc(-c3ccccc3)o2)c1C	61*	-9	68*	-7	0.4	0.3
O=C(COc1cccc2ccccc12)N/N=C/c1ccc(Sc2nc3ccccc3s2)o1	29	-15	18	-10	0.7	0.8
Cc1ccc(C2C(C#N)=C(N)Oc3n[nH]c(-c4ccccc4)c32)o1 (configuration not stated)	26	9	31	-2	0.7	0.7
CCC(=O)N(Cc1cc2ccc(C)cc2n2nnnc12)C1CCCCC1	/	2	/	-11	/	/
CC(C)CCOc1ccc(Cl)cc1CN1CCOCC1	35	-17	56*	-2	0.7	0.4
CCCCCCNc1c([N+](=O)[O-])cc(C)cc1[N+](=O)[O-]	/	6	/	-3	/	/
COc1cc(C)c(S(=O)(=O)Nc2ccccc2F)cc1C	52*	-4	88*	-13	0.5	0.1
Cc1ccc(C(=O)C(NC(=O)c2ccco2)N2CCOCC2)cc1 (configuration not stated)	8	-21	31	-15	0.9	0.7
Cc1occc1C(=O)NCc1ccc2c(c1)OCO2	26	-22	88*	2	0.7	0.1
CCC(C)NC(=O)CSc1ccc(NC(C)=O)cc1 (configuration not stated)	28	0	20	-5	0.7	0.8
SMILES	CYP2C9 inh	Plk1 PBD FP	CYP2C19 inhib	PLK1 inh	CYP2C9 act	CYP2C19 act
CCCCSc1cc(C)nc2ncnn12	9	20	9	-1	0.9	0.9
COc1ccc(NC(=O)C(C)Oc2ccc(/C(C)=N\O)cc2)cc1 (configuration not stated)	66*	41	81*	-3	0.3	0.2
O=C(c1cnc2sccn2c1=O)N(Cc1ccccc1)c1ccccn1	50*	/	-2	/	0.5	1
CCC(=O)N1CC(C)C(=O)Nc2ccccc21 (configuration not stated)	10	-6	3	-6	0.9	1
CCCC(=O)NCCc1ccc(S(N)(=O)=O)cc1	17	-26	-16	-1	0.8	1.2
Cc1cc(Cl)c(S(=O)(=O)N2CC(C)OC(C)C2)cc1OCC(N)=O (configuration not stated)	-56	-29	-7	-11	1.6	1.1
O=S(=O)(NCc1csc(-c2cccnc2)n1)c1cccs1	17	/	41	/	0.8	0.6
CCCCn1c(SCc2c(C)noc2C)nc2cc(S(N)(=O)=O)ccc21	34	19	6	-4	0.7	0.9
